PubChem BioAssay (NCATS)
Records with an inconclusive call do not appear. Values without a mark were called inactive. The source made the active and inactive calls. Calls follow the shape of the dose curve; as a rule, active = well fitted cell-killing curve with a large enough effect; inconclusive = small, poorly fitted or top-dose-only effect, or effect the other way; inactive = no such curve, though single readings can be large or run the other way.

Experiment: Quantitative High-Throughput drug screen in 47 multiple myeloma cell lines against the NCATS MIPE library collection: MM1R_ATCC cell viability assay (AID 1918981)
Conditions: MM1R multiple myeloma cells, CellTiter-Glo viability, 48 h; series mostly up to 45.8 µM; viability (% of control): at the top concentration
In short: (§1)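 500 cells/well per myeloma line exposed to pinned MIPE 4.0 compounds for 48 h at 37 °C, 5% CO2. Viability read as ATP by CellTiter-Glo luminescence, normalised to DMSO-only (100%) and media-only (0%) wells.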
Also: nearly all actives have a fitted effect of over 35% in size.
Potency is read from the fitted curve at half-maximal effect.

| Structure (SMILES) | viability (% of control) [%] | Potency |
| --- | --- | --- |
| COc1cc(NC(=O)c2ccc(-c3ccc(Cl)cc3)o2)cc(OC)c1 | 115 |  |
| O=c1cc(-c2cccc3c2Sc2ccccc2S3)oc(N2CCOCC2)c1 |  | 23.5 µM (active) |
| CC(C)n1cnc2c(NCCCCCCNC(=O)OC(C)(C)C)nc(NCCO)nc21 |  | 20.9 µM (active) |
| CO[C@H]1C=CO[C@@]2(C)Oc3c(C)c(O)c4c(O)c(c5c(c4c3C2=O)NC2(CCN(CC(C)C)CC2)N=5)=NC(=O)C(C)=CC=C[C@H](C)[C@H](O)[C@@H](C)[C@@H](O)[C@@H](C)[C@H](OC(C)=O)[C@H]1C |  | 10.5 µM (active) |
| O=C(O)[C@H]1O[C@H](Oc2cc3oc(-c4ccccc4)cc(=O)c3c(O)c2O)[C@H](O)[C@@H](O)[C@H]1O |  | 23.5 µM (active) |

Experiment: Quantitative High-Throughput drug screen in 47 multiple myeloma cell lines against the NCATS MIPE library collection: LP1_DSMZ cell viability assay (AID 1918982)
Conditions: LP1 myeloma viability, CellTiter-Glo ATP luminescence, 48 h; series mostly up to 45.8 µM; viability (% of control): at the top concentration
In short: as §1

| Structure (SMILES) | viability (% of control) [%] | Potency |
| --- | --- | --- |
| CC[C@H]1OC(=O)[C@H](C)[C@@H](O[C@H]2C[C@@](C)(OC)[C@@H](O)[C@H](C)O2)[C@H](C)[C@@H](O[C@@H]2O[C@H](C)C[C@H](N(C)C)[C@@H]2O)[C@](C)(O)C[C@@H](C)CN(C)[C@H](C)[C@@H](O)[C@]1(C)O | 103 |  |
| CC(=O)Nc1ccc([C@H](C)C(=O)Nc2ncc(C(C)C)s2)cc1 |  | 2.35 µM (active) |
| CC(C(=O)O)c1ccc(-c2ccccc2)c(F)c1 (stereo unspecified) | 105 |  |
| C[C@H](NC(=O)C(=O)Nc1ccccc1C(C)(C)C)C(=O)N[C@@H](CC(=O)O)C(=O)COc1c(F)c(F)cc(F)c1F |  | 9.35 µM (active) |
| CCn1cc(C(=O)O)c(=O)c2ccc(C)nc21 | 112 |  |
| CC1(C)CCC[C@@]2(C)[C@@H]1CC[C@@]1(C)OC(=O)C[C@H]21 | 87.3 |  |
